Among the test systems are NCI-H23 lung; NCI-H226 lung; NCI-H322M lung; HOP-62 NSCLC; NCI-H460 lung; A549/ATCC NSCLC; 786-0 renal; COLO 205 colon; DU-145 prostate; K-562 leukemia; MALME-3M melanoma; MDA-MB-231 breast; RXF 393 renal; SF-268 CNS; SF-295 CNS; SF-539 CNS; UACC-257 melanoma; M14 melanoma.
Experiment in all cases: NCI-60 one-dose screen, 48 h (100 = growth as untreated, 0 = no growth, -100 = all killed)
Settings in all cases: 10 µM unless noted

The values that follow come from PubChem BioAssay (NCI).

The panel holds about 83,000 compounds, 20% with a hit somewhere; the sample as a whole holds those more often.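 96-well plates, one dose, 48 hours. Percent growth reported; active if below 10.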 Unmarked numbers belong to inactive results. Activity calls are given as the source filed them.

Take `CCCCCCCCCCCCOC(=N)N(C)C`: the growth with NCI-H23 lung was 107%; with NCI-H226 lung, 96.2%; in the assay with NCI-H322M lung it was 95%; in the assay with HOP-62 NSCLC, 97%; with NCI-H460 lung, 99.8%; with A549/ATCC NSCLC it was 91.7%. Moreover, the growth with 786-0 renal was 96.8%; with COLO 205 colon, 100%; with DU-145 prostate, 112%; in the assay with K-562 leukemia, 96.3%; with MALME-3M melanoma, 88.9%; in the assay with MDA-MB-231 breast, 104%. The growth in the assay on RXF 393 renal was 112%; with SF-268 CNS, 101%; in the assay with SF-295 CNS, 98.4%; in the assay on SF-539 CNS, 99.4%; in the assay on UACC-257 melanoma, 92.2%; with M14 melanoma, 106%.

In the case of `N#Cc1ccc(OCc2nc(N)nc(N)c2-c2ccc(Cl)c(Cl)c2)cc1`, the growth in the assay on NCI-H23 lung is 36.3%; with NCI-H226 lung, 45.8%; in the assay on NCI-H322M lung it was 40.6%; in the assay on HOP-62 NSCLC, 9.96% (active); in the assay with NCI-H460 lung, 14.1%; in the assay with A549/ATCC NSCLC, 7.74% (active). The growth with 786-0 renal was 25.8%; in the assay on COLO 205 colon, 45.5%; in the assay on DU-145 prostate, 34.3%; in the assay with K-562 leukemia it was 12.6%; in the assay on MALME-3M melanoma, 49.5%; in the assay on MDA-MB-231 breast, 50.7%. Also, the growth in the assay on RXF 393 renal was 46%; in the assay on SF-268 CNS, 33.6%; in the assay with SF-295 CNS, 3.74% (active); in the assay with SF-539 CNS it was 22.7%; in the assay with UACC-257 melanoma, 22.8%; in the assay on M14 melanoma, 27.6%.

Regarding `COc1cc(-c2nn(-c3ccc(NC(=O)Nc4cc(C(F)(F)F)cc(C(F)(F)F)c4)cc3)cc2-c2ccncc2)ccc1Cl`, the growth in the assay with NCI-H23 lung was 8.45% (active); with NCI-H226 lung, 18.4%; with NCI-H322M lung it was 6.93% (active); with HOP-62 NSCLC it was 12.2%; with NCI-H460 lung, -20.6% (active); with A549/ATCC NSCLC, 12.1%. Besides, the growth in the assay on 786-0 renal is -41.4% (active); in the assay with COLO 205 colon it was -89.8% (active); in the assay with DU-145 prostate, 16.8%; in the assay on K-562 leukemia, 17.2%; in the assay with MALME-3M melanoma, -1.21% (active); with MDA-MB-231 breast, -18.7% (active). Further, the growth with RXF 393 renal was -2.81% (active); in the assay on SF-268 CNS it was 14.1%; in the assay on SF-295 CNS, -34.8% (active); in the assay on SF-539 CNS, 15.8%; with UACC-257 melanoma, -1.38% (active); with M14 melanoma, 4.73% (active).

On to `CC[N+](C)(C)N`, for which the growth is 114% with NCI-H23 lung; 89.9% in the assay with NCI-H226 lung; 93.2% with NCI-H322M lung; 111% in the assay on HOP-62 NSCLC; 108% in the assay on NCI-H460 lung; 105% with A549/ATCC NSCLC. Besides, the growth in the assay on 786-0 renal is 100%; in the assay with COLO 205 colon, 112%; in the assay with DU-145 prostate it was 118%; in the assay with K-562 leukemia, 103%; in the assay on MALME-3M melanoma it was 112%; in the assay on MDA-MB-231 breast, 106%. The growth is 94.3% with RXF 393 renal; 110% with SF-268 CNS; 104% in the assay with SF-295 CNS; 109% in the assay with SF-539 CNS; 110% in the assay on UACC-257 melanoma; 107% in the assay with M14 melanoma.

On to `CCCC[N+](C)(N)CCCC`, for which the growth in the assay with NCI-H23 lung was 112%; with NCI-H226 lung, 105%; in the assay with NCI-H322M lung it was 103%; with HOP-62 NSCLC, 97.6%; with NCI-H460 lung it was 102%; in the assay on A549/ATCC NSCLC it was 103%. Also, the growth in the assay on 786-0 renal is 97.1%; with COLO 205 colon, 122%; in the assay with DU-145 prostate, 111%; with K-562 leukemia it was 103%; with MALME-3M melanoma it was 107%; with MDA-MB-231 breast, 108%. The growth in the assay with RXF 393 renal is 115%; with SF-268 CNS, 112%; in the assay with SF-295 CNS, 94.5%; in the assay with SF-539 CNS, 101%; in the assay on UACC-257 melanoma it was 106%; in the assay with M14 melanoma it was 100%.

Take `O=C(/C=C/c1ccc(Cl)cc1)c1ccc(Cl)cc1`: the growth in the assay on NCI-H23 lung is 94.8%; in the assay on NCI-H226 lung it was 100%; in the assay on NCI-H322M lung, 91.3%; in the assay on HOP-62 NSCLC, 102%; with NCI-H460 lung, 104%; in the assay on A549/ATCC NSCLC, 95.5%. In addition, the growth with 786-0 renal was 83.4%; in the assay on COLO 205 colon, 113%; in the assay on DU-145 prostate, 101%; in the assay with K-562 leukemia, 73.9%; with MALME-3M melanoma, 91.8%; with MDA-MB-231 breast, 118%. Moreover, the growth was 96% in the assay with RXF 393 renal; 98.3% with SF-268 CNS; 104% in the assay with SF-539 CNS; 103% in the assay with UACC-257 melanoma; 100% in the assay on M14 melanoma.

In the case of `CNc1ccc(Nc2ccc(S(=O)(=O)O)cc2)c2c1C(=O)c1ccccc1C2=O`, the growth in the assay with NCI-H23 lung was 106%; with NCI-H226 lung, 96.6%; with NCI-H322M lung it was 112%; with HOP-62 NSCLC, 125%; with NCI-H460 lung, 108%; in the assay on A549/ATCC NSCLC it was 92%. Also, the growth in the assay on 786-0 renal was 103%; with COLO 205 colon, 118%; in the assay on DU-145 prostate it was 112%; with K-562 leukemia it was 101%; in the assay on MALME-3M melanoma, 110%; in the assay with MDA-MB-231 breast, 111%. Besides, the growth in the assay with RXF 393 renal was 104%; in the assay with SF-268 CNS, 114%; with SF-539 CNS, 101%; with UACC-257 melanoma, 107%; in the assay on M14 melanoma it was 112%.

For the compound `NCCCOc1cc(Cl)ccc1NC(=O)c1cc2ccccc2cc1OCCCN`, the growth in the assay on NCI-H23 lung was -62.3% (active); with NCI-H226 lung it was -28.9% (active); in the assay on NCI-H322M lung, -1.29% (active); in the assay with HOP-62 NSCLC, -94.3% (active); in the assay on NCI-H460 lung it was -91% (active); with A549/ATCC NSCLC, -93.6% (active). Besides, the growth in the assay on 786-0 renal was -89.2% (active); in the assay on COLO 205 colon, -88% (active); with DU-145 prostate, -90% (active); with K-562 leukemia, 0.57% (active); in the assay with MALME-3M melanoma it was -4.21% (active); in the assay with MDA-MB-231 breast, -65% (active). For the same compound, the growth with RXF 393 renal is -5.16% (active); in the assay with SF-268 CNS, -73.6% (active); in the assay with SF-295 CNS, -62% (active); in the assay on SF-539 CNS, -88.8% (active); in the assay with M14 melanoma, -88.5% (active).
